# Source: PubChem (National Center for Advancing Translational Sciences (NCATS))
# JMJD2A Tudor inh – qHTS Assay for Inhibitors of JMJD2A-Tudor Domain | Lysine-specific demethylase 4A (Homo sapiens), O75164 | AlphaScreen JMJD2A-Tudor / H3K4me3 peptide binding | Potency, µM (top dose mostly 114 µM), inactives show at the highest dose activity change, negative = inhibition, hits mostly inhibitors | hit rate 4.4% among 390,000; further: on the % scale 0 is the no-effect control and ±100 the full control effect; nearly all actives have a fitted effect of over 50% in size
# Target sequence (O75164 whole entry, looked up, the tested form may be a part): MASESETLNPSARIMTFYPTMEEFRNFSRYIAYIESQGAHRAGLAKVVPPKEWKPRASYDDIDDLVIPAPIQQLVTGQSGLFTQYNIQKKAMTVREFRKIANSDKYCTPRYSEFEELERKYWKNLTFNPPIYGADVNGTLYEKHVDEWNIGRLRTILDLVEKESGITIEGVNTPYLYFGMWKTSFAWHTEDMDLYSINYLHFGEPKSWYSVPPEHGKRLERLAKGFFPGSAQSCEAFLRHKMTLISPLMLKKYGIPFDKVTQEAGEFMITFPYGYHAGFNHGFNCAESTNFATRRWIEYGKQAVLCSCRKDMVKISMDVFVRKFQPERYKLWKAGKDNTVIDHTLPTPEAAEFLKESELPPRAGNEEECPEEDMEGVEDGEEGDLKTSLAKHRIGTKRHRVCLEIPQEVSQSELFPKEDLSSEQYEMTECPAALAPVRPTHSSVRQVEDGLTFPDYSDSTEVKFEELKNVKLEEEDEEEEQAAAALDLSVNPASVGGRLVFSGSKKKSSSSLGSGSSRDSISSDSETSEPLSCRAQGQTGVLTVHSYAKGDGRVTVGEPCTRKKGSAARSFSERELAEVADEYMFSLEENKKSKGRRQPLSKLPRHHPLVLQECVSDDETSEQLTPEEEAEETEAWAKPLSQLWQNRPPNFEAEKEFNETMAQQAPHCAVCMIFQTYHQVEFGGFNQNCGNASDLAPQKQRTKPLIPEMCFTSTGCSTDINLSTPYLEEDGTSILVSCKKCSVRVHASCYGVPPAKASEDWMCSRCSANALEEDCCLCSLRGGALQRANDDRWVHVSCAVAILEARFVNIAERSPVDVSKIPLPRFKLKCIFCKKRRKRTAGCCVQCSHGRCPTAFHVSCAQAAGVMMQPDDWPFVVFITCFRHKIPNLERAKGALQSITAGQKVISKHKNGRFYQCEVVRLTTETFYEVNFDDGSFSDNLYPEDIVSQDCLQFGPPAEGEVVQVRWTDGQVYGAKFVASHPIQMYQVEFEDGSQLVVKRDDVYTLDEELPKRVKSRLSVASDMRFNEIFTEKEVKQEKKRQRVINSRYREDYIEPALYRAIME
# HP1b binding inh – HTS for Inhibitors of HP1-beta Chromodomain Interactions with Methylated Histone Tails | Chromobox protein homolog 1 (Homo sapiens), P83916 | AlphaScreen HP1-beta / biotin-H3K9me3 peptide binding | Potency, µM (highest dose often 114 µM), inactives show top-dose activity change, negative = inhibition, actives largely listed as inhibitors | hit rate 0.56% among 390,000 | AID 540317, 2011; further: nearly all actives have a fitted effect of over 70% in size
#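 HP1-beta protein (50 nM final) preincubated 30 min at room temperature with biotinylated H3(1-18)K9me3 peptide (50 nM) in PBS pH 7.4, 0.01% Tween-20, then compound added for 30 min. AlphaScreen streptavidin donor/nickel chelate acceptor beads (10 ug/mL final), 30 min dark, luminescence read.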
# BAZ2B block – qHTS Assay for Inhibitors of BAZ2B | Potency, µM (doses to about 114 µM), for the others: top-dose activity change, negative = inhibition, usual class: inhibitors | hit rate 4.4% among 360,000 | AlphaScreen BAZ2B-H3K14Ac peptide displacement; further: on the % scale 0 is the no-effect control and ±100 the full control effect; nearly all actives have a fitted effect of over 60% in size
#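 Complex of BAZ2B and biotin-H3K14Ac (50 nM apiece) forms over 30 min at RT, then faces library compounds up to 110 uM for another 30 min; AlphaScreen beads added, 20 min dark incubation, luminescence read.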
# G9a block – qHTS Assay for Inhibitors of Histone Lysine Methyltransferase G9a; Histone-lysine N-methyltransferase EHMT2 (Homo sapiens), Q96KQ7; G9a H3K9 monomethylation, AlphaScreen, 2 h; Potency, µM (titrated, usually from 102 µM), without a hit: at the top dose activity, negative = inhibition, hits mostly inhibitors; hit rate 8.8% among 350,000; AID 504332, 2011; further: on the % scale 0 is the no-effect control and ±100 the full control effect; nearly all actives have a fitted effect of over 75% in size
#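 Enzyme 20 nM + cpd, 15 min RT; add b-H3K9 pep 500 nM / SAM 20 uM; 2 h RT; anti-H3K9me1 Ab 0.5 ug/mL + SA donor / anti-rabbit acceptor beads 20 ug/mL each, 10 min; AlphaScreen read.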
# L3MBTL1 block – qHTS Assay for the Inhibitors of L3MBTL1; Lethal(3)malignant brain tumor-like protein 1 (Homo sapiens), Q9Y468; AlphaScreen L3MBTL1–H3K9me1 peptide binding; Potency, µM (highest dose often 57.1 µM), without a hit: at the top dose activity, negative = inhibition, usual class: inhibitors; hit rate 0.66% among 230,000; further: on the % scale 0 is the no-effect control and ±100 the full control effect; nearly all actives have a fitted effect of over 60% in size
#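 L3MBTL1 (50 nM) pre-complexed 30 min with biotinylated H3(1-15)K9me1 peptide (75 nM), then compounds added for 30 min at room temperature; AlphaScreen streptavidin donor/nickel chelate acceptor beads (10 ug/mL final) read after 30 min dark incubation.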
# Sfp inh – qHTS Assay for Inhibitors of Bacillus subtilis Sfp phosphopantetheinyl transferase (PPTase); Biochemical Sfp PPTase activity, qHTS; hit rate 3.5% among 310,000; Potency, µM, for the others: largest response in the series, negative = inhibition, hits mostly inhibitors;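 further: the enzyme is Sfp with the accession as filed and its product quenches rhodamine fluorescence; 0% = enzyme reaction without inhibitor and -100% = no enzyme wells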
#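 Sfp 15 nM + cpd, 15 min RT; start w/ rhodamine-CoA 5 uM, BHQ-2-YbbR 12.5 uM (final); 50 mM Hepes pH 7.6, 10 mM MgCl2, 0.01% NP-40, 0.01% BSA; read 525/598 nm at 0 and 30 min.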
# The depositor's hits bear a star; ? = inconclusive; · = not tested or not shown; ! = a repeat was not active; [ ] = dose if it differs, or a comment. In the library only some 12% were active in any assay of this set; here they are far more common. The call rests on the fitted dose curve; in most records, active means well fitted curve in the direction sought with a large enough effect; inconclusive means small, poorly fitted or top-dose-only effect, or another doubt; inactive means no such curve, though single readings can be large; an effect the other way counts as inactive or inconclusive. Potency means the concentration at half of the fitted maximal effect.
SMILES,JMJD2A Tudor inh,HP1b binding inh,BAZ2B block,G9a block,L3MBTL1 block,Sfp inh
CC(=O)Nc1ccc(Nc2nc(-c3cc4ccccc4oc3=O)cs2)cc1,-6.3%,19.0%,-17.6%,?,-1.4%,-6.9%
CC(C)Oc1ccc(CNC(=O)c2sc3ncccc3c2-n2cccc2)cc1,-1.3%,13.0%[57 µM],1.6%,-3.2%[59 µM],·,·
CC(=O)N1CCc2cc(CNC(=O)Nc3cc(Cl)ccc3C)ccc21,-9.6%,18.3%[57 µM],11.8%,-6.2%[59 µM],·,·
O=C(O)C1CCCCC1C(=O)NCCCn1ccnc1 (stereo unspecified),-33.8%,8.1%,79.4µM*,?,·,-2.6%
O=C(CN1CCN(Cc2ccccc2)CC1)Nc1ccc([N+](=O)[O-])cc1C(=O)Nc1ccccc1F,?,-14.7%,?,?,-16.4%,-0.9%
S=c1[nH]nc(-c2cccnc2)o1,20µM*,36.6%,?,?,5.2%,56.2µM*
Cc1ccc([C@@H]2[C@@H]3C(=O)N(C)C(=O)[C@@H]3[C@]3(C)C(=O)N(CCO)CC(=O)N23)o1,-12.1%,33.7%,-17.0%,44.7µM*,-3.2%,3.2%
Cc1onc(-c2ccccc2Cl)c1C(=O)N(C)CC(=O)Nc1ccc(F)c(F)c1F,-13.1%,12.9%,9.4%,-4.6%,-1.7%,·
CCc1sc(C(=O)N2CCc3cc(OC)c(OC)cc3C2CC(=O)O)cc1C (stereo unspecified),-17.1%,32.9%,6.5%,-10.0%[12.7 µM],0.2%,·
COc1ccccc1C(=O)Nc1c(C(=O)N(CCN(C)C)Cc2ccco2)oc2ccccc12,44.7µM*,-23.8%[57 µM],?,39.8µM*!,·,-10.6%
Cc1cccc(NC(=O)CCc2nnc3ccc(NCc4ccco4)nn23)n1,16.0%,46.0%,50.1µM*,-7.1%,·,-0.9%
Cc1ccc2nc(N(CCCN(C)C)C(=O)c3sc4ccccc4c3Cl)sc2c1,44.7µM*,?,?,50.1µM*,-10.6%,44.7µM*
O=C(COC(=O)Cc1ccc(Cl)cc1)Nc1ccc2[nH]c(=O)[nH]c2c1,-9.0%,14.9%,?,50.1µM*,28.1%,·
CC(O)CNCCCOc1cccc(Oc2ccccc2)c1 (stereo unspecified),22.4µM*,15.2%,28.2µM*,·,4.0%,-21.4%
O=C(NCc1ccc2c(c1)OCO2)c1nc(S(=O)(=O)Cc2ccccc2)ncc1Cl,-23.6%,9.3%[57 µM],-24.7%,50.1µM*,·,?
O=C(C1CCN(S(=O)(=O)c2cccc3cccnc23)CC1)N1CCN(C2CCCCC2)CC1,-26.9%,38.1%,-3.1%,35.5µM*,-4.8%,4.6%
CC1CN(C2CCN(C(=O)c3ccccc3Cl)CC2)CC(C)O1 (stereo unspecified),35.5µM*,?,?,?,-10.4%,-13.8%
O=[N+]([O-])c1cc([N+](=O)[O-])c(Oc2c(F)ccc(F)c2F)cc1NN1CCCCC1,?,?,?,31.6µM*,-5.7%,15.7%
COc1ccc(C(=O)N/N=C/c2ccc(OC)c(CN3CCCc4ccccc43)c2)cc1,?,-2.2%,?,?,?,-14.9%
Cc1ccc(SCC(=O)OCC(=O)N2CCN(C(=O)c3ccco3)CC2)c(C)c1,-13.0%,7.8%,0.8%,-2.8%[2.33 µM],0.9%,·
Cc1c(C(=O)OC2CCC(C)CC2)[nH]c2c1C(=O)CC(c1ccccc1Cl)C2 (stereo unspecified),-12.0%,18.4%,-11.0%,-0.1%[59 µM],·,·
CCCCCCCC(=O)N/N=C/c1ccc([N+](=O)[O-])o1,-34.6%,2.1%,-29.8%,?,-8.1%,10.7%
O=c1cc(CN2CCN(c3ccccn3)CC2)nc2sccn12,-22.8%,6.5%,-21.2%,-41.4%,-3.6%,8.9%
O=C(NCc1ccccn1)c1ccc(Cl)c(S(=O)(=O)Nc2ccccc2C(=O)NCc2ccccn2)c1,-31.2%,36.8%,7.8%,50.1µM*,-6.0%,-14.7%
CN(C)CCCN(C(=O)c1ccc(S(=O)(=O)N2CCOCC2)cc1)c1nc2cc3c(cc2s1)OCO3,-11.9%,38.7%,-13.6%,·,·,-6.4%
SMILES,JMJD2A Tudor inh,HP1b binding inh,BAZ2B block,G9a block,L3MBTL1 block,Sfp inh
CCn1c(SCC(=O)N2CCN(c3ccc(F)cc3)CC2)nc2ccccc2c1=O,-15.9%,-11.6%,-34.4%,-22.2%[59 µM],·,-1.5%
COc1ccccc1N1CCN(c2cc(C)nc3c(-c4ccc(Cl)cc4)c(C)nn23)CC1,-16.7%,-4.2%,3.1%,5.9%[59 µM],·,·
Cc1cccc(-n2cnc3cc([N+](=O)[O-])ccc32)c1,-20.5%,-24.4%,?,11.2µM*,-7.1%,-27.1%
CCc1ccc(NC(=O)CSc2nnc3[nH]c(=O)cc(-c4ccccc4)n23)cc1,4.2%,58.5%,-23.1%,?,·,·
COc1cccc(NC(=O)Cc2ccc(NC(=O)N3CCCCc4ccccc43)cc2)c1,11.2µM*,3.1%,-1.4%,-0.3%[59 µM],·,·
COc1ccccc1C(=O)N1CCN(Cc2c[nH]c3ccccc23)CC1,17.8µM*,?,50.1µM*,-19.9%,·,-21.1%
Oc1[nH]c2ccc(Br)cc2c1N=NC(=S)N1CCOCC1,17.8µM*,-36.8%,44.7µM*,3.55µM*,?,-25.1%
Cc1cccc(NC(=O)c2cc(S(=O)(=O)N3CCCCC3)ccc2Cl)n1,5.4%,17.4%,-5.9%,1.2%,2.2%,·
O=S(=O)(c1ccc2c(c1)OCCO2)C1CCN(S(=O)(=O)c2c(F)cccc2F)CC1,-13.7%,·,·,·,·,·
O=C(O)CCn1cc(/C=C/C(=O)c2ccc(Cl)cc2)c(-c2ccc(Br)cc2)n1,-34.8%,3.0%,-34.9%,79.4µM*,-1.3%,1.2%
CCOC(=O)c1c(-c2ccc(C)cc2)csc1NC(=O)c1cc(=O)c2cc(C)ccc2o1,56.2µM*,?,?,?,·,·
COC(=O)Cn1c(C2CC(=O)N(c3c(C)cccc3C)C2)nc2ccccc21 (stereo unspecified),-12.6%,29.7%,-2.6%,14.1µM*,·,·
Cc1ccc(C(C)C)c(OCC#CCN2CCOCC2)c1,22.4µM*,?,50.1µM*,7.94µM*,2.6%,?
O=C1c2ccccc2C(Nc2ccccc2)N1c1cccnc1 (stereo unspecified),-8.2%,35.1%,-2.5%,13.4%,·,20.9%
COC1(OC)N=C(N)C2(C#N)C(c3ccc(C)cc3)C12C#N (stereo unspecified),-8.8%,19.8%,?,?,9.6%,12.8%
CCOc1ccc(CCNC(=O)c2sc3nc4n(c(=O)c3c2C)CCCC4)cc1,-19.4%,3.8%,-7.3%,-6.0%[59 µM],·,·
CCn1c(SCC(=O)N2CCOCC2)nc2oc3c(Cl)cc(Cl)cc3c(=O)c2c1=O,·,·,?,39.8µM*,-0.5%,?
O=S(=O)(CCN1CCN(c2ccccc2O)CC1)c1cc(Cl)ccc1Cl,-22.1%,21.9%,0.9%,44.7µM*,-1.2%,·
